Among the data in paper PMC7862700, “An all-to-all approach to the identification of sequence-specific readers for epigenetic DNA modifications on cytosine” are binding signal values, retold here.

Test in all cases: DAPPL (digital affinity profiling via proximity ligation, sequencing); 10 mM Tris-HCl pH 7.5, 50 mM NaCl, 1 mM DTT, 4% glycerol, room temperature, 30 min; GST-TFs on glutathione beads, 16-mer random dsDNA library, 0.1% formaldehyde crosslink after washing; high values mean tight binding
The target of one test is T1, FEV (Homo sapiens, UniProt Q99581 1-238).
T1 sequence: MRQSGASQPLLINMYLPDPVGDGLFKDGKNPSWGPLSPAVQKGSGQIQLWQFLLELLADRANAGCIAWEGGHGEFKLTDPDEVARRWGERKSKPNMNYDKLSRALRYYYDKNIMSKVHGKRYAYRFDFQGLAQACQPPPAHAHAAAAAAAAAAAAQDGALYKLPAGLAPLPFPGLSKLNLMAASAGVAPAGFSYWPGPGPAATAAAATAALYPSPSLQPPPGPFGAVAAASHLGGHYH
The conditions noted are these: protein: recombinant; tags: N-terminal GST; dsDNA, one strand shown. In a few lines: (§1)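 Human transcription factors were made in yeast as GST fusions, captured on glutathione beads and barcoded with DNA. With a tag-only sample included, the pool was incubated with 200 nmole of a random double-stranded 16-mer DNA library in Tris/NaCl/DTT/glycerol buffer at room temperature for 30 min, then crosslinked with 0.1% formaldehyde after washing, ligated by proximity, amplified and sequenced. For binding signal, each hexamer's read frequency for a factor is divided by its frequency for the tag-only sample.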

The target of a further test is ETV5 (Homo sapiens, UniProt P41161 1-510). As to conditions: protein: recombinant; tags: N-terminal GST; dsDNA, one strand shown. In a few lines: as §1
Sequence of ETV5 (P41161 whole entry): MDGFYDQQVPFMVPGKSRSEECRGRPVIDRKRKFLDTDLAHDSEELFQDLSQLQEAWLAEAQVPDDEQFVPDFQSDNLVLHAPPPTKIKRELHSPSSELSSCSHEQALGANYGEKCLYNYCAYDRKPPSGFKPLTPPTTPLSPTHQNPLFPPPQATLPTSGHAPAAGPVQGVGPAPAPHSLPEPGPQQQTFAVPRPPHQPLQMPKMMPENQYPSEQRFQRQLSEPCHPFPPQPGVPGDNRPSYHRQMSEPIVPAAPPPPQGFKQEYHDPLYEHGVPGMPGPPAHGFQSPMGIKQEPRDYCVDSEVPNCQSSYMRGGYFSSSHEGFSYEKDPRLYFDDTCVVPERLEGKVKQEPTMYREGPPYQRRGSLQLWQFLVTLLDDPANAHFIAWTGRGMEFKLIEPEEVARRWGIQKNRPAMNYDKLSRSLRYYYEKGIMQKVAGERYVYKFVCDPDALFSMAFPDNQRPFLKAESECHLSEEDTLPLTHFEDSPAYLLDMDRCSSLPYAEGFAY
The target in the next test is HSF1 (Homo sapiens, UniProt Q00613 1-529). The conditions noted are these: protein: recombinant; tags: N-terminal GST; chain copies: 3; dsDNA, one strand shown. Put shortly: as §1
Sequence of HSF1 (Q00613 whole entry): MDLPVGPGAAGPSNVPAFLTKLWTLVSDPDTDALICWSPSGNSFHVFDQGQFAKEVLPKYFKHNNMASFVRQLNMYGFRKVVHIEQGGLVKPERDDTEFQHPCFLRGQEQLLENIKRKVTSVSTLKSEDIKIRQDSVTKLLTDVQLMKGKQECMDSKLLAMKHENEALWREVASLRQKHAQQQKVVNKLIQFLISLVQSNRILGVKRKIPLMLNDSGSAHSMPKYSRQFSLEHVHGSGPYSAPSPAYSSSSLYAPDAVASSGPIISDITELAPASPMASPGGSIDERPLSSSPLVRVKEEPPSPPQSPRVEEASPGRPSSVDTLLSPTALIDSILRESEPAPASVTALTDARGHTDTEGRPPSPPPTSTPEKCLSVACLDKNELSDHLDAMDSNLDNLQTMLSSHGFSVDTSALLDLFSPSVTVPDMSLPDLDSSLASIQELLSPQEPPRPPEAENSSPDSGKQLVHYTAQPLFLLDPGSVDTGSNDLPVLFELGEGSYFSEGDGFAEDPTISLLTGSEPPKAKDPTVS
Another test has as its target T2, SPIC (Homo sapiens, UniProt Q8N5J4 1-248).
T2 sequence: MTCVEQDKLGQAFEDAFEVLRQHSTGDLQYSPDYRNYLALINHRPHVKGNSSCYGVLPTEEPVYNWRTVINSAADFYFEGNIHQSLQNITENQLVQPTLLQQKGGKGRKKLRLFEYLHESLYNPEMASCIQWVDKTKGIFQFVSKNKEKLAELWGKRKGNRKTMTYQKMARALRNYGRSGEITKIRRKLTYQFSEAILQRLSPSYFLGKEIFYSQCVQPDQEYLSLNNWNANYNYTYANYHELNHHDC
As to conditions: protein: recombinant; tags: N-terminal GST; dsDNA, one strand shown. In a few lines:
as §1

For the next test, the target named is ELF4 (Homo sapiens, UniProt Q99607 1-663). The conditions noted are these: protein: recombinant; tags: N-terminal GST; dsDNA, one strand shown. In a few lines:
as §1

The target in a further test is T3, ELK4 (Homo sapiens, UniProt P28324-2 1-405).
T3 sequence: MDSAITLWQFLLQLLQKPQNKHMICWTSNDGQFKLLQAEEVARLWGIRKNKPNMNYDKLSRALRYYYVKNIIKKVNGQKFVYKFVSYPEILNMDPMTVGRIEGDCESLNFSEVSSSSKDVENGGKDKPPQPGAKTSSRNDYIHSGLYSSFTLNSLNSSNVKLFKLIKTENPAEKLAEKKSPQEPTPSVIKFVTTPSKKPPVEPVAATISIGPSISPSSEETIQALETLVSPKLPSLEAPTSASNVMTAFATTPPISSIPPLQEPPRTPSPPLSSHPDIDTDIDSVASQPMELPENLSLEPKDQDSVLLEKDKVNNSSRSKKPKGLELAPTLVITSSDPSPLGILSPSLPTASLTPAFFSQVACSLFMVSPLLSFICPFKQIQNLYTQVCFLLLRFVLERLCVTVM
The conditions noted are these: protein: recombinant; tags: N-terminal GST; dsDNA, one strand shown. In a few lines: as §1

For another test, the target named is T4, ETV2 (Homo sapiens, UniProt O00321 1-342).
T4 sequence: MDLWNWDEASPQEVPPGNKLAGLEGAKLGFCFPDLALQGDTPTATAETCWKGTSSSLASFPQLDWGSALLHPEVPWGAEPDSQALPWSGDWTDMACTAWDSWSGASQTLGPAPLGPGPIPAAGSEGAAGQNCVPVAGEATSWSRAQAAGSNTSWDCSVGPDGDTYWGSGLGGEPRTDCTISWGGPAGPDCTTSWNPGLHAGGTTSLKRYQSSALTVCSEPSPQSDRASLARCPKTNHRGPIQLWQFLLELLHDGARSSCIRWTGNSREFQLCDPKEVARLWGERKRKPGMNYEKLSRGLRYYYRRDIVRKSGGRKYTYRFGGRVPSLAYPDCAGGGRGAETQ
The conditions noted are these: protein: recombinant; tags: N-terminal GST; dsDNA, one strand shown. Put shortly: as §1

Another test has as its target T5, ELF3 (Homo sapiens, UniProt P78545 1-371).
T5 sequence: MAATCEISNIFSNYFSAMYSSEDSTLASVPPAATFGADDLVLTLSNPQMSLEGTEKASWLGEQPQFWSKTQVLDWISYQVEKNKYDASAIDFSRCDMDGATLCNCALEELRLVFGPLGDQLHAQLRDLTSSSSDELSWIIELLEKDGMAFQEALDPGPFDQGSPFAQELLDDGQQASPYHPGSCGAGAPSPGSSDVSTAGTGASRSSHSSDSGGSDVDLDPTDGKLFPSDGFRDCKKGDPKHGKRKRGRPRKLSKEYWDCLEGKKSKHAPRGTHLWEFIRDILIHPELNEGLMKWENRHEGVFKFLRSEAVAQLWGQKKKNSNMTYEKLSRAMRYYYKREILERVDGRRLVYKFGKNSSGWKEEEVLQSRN
The conditions noted are these: protein: recombinant; tags: N-terminal GST; dsDNA, one strand shown. In a few lines: as §1

A further test addresses CRX (Homo sapiens, UniProt O43186 1-299). The conditions noted are these: protein: recombinant; tags: N-terminal GST; dsDNA, one strand shown. Put shortly:
as §1

A further test concerns the target ETV1 (Homo sapiens, UniProt P50549 1-477). The conditions noted are these: protein: recombinant; tags: N-terminal GST; dsDNA, one strand shown. Put shortly:
as §1

The target of another test is T6, ERF (Homo sapiens, UniProt P50548 1-548).
T6 sequence: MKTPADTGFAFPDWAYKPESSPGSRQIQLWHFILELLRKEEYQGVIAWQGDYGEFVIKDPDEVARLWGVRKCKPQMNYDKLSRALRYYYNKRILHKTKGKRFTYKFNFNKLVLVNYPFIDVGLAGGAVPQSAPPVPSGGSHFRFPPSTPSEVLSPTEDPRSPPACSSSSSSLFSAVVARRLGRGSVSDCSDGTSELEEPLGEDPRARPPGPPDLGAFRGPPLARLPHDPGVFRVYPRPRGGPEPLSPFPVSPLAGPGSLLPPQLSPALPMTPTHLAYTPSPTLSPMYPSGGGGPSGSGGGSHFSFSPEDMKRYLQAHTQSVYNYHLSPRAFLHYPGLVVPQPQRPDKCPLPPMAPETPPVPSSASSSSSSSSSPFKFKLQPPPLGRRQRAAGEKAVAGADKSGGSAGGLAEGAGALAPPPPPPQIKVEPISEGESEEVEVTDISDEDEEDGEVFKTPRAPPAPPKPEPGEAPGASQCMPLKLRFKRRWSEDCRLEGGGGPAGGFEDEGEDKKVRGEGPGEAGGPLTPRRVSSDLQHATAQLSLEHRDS
As to conditions: protein: recombinant; tags: N-terminal GST; dsDNA, one strand shown. Put shortly: as §1

The target in another test is T7, ETV3L (Homo sapiens, UniProt Q6ZN32 1-361).
T7 sequence: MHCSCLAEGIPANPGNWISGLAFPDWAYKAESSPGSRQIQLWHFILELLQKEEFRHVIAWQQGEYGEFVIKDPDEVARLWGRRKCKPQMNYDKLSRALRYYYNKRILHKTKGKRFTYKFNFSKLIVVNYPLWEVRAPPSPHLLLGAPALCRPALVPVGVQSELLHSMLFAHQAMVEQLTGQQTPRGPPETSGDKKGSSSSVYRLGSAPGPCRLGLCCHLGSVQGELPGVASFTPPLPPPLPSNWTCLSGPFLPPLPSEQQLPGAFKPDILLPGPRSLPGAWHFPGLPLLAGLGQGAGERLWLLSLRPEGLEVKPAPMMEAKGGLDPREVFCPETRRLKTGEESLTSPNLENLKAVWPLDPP
The conditions noted are these: protein: recombinant; tags: N-terminal GST; dsDNA, one strand shown. In a few lines:
as §1

For another test, the target named is T8, ETS2 (Homo sapiens, UniProt P15036 1-469).
T8 sequence: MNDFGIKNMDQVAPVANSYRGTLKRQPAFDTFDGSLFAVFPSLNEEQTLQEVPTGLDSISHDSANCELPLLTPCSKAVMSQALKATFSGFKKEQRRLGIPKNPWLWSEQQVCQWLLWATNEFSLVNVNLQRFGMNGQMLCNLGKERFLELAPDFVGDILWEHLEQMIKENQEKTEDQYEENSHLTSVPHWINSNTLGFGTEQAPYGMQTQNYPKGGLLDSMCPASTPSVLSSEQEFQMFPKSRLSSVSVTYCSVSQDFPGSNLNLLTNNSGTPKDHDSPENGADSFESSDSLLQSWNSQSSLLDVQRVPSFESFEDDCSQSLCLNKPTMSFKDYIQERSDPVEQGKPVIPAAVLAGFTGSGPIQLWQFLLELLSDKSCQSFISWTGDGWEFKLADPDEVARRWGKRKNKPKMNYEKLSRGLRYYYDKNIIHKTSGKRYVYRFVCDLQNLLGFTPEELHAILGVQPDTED
The conditions noted are these: protein: recombinant; tags: N-terminal GST; dsDNA, one strand shown. In a few lines: as §1

For another test, the target named is T9, SPDEF (Homo sapiens, UniProt O95238 1-335).
T9 sequence: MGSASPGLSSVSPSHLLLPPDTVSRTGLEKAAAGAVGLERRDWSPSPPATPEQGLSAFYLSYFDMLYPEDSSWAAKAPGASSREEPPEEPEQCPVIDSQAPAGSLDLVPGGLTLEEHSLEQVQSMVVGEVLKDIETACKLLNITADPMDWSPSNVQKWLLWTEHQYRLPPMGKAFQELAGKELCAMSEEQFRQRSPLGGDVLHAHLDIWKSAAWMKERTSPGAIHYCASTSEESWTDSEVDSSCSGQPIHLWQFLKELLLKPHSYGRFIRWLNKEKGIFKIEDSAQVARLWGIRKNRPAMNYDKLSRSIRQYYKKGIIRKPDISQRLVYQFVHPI
As to conditions: protein: recombinant; tags: N-terminal GST; dsDNA, one strand shown. In a few lines: as §1

Another test concerns the target T10, ETV7 (Homo sapiens, UniProt Q9Y603 1-341).
T10 sequence: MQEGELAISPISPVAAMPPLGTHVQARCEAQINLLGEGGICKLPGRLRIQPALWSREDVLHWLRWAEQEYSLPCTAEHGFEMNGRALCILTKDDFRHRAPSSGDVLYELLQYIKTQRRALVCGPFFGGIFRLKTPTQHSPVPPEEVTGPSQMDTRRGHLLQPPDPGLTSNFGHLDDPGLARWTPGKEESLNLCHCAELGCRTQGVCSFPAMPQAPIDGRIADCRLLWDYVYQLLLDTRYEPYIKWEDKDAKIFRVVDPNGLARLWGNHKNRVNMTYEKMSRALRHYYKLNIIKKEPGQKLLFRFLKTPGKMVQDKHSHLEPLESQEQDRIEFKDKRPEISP
The conditions noted are these: protein: recombinant; tags: N-terminal GST; dsDNA, one strand shown. Put shortly:
as §1

Another test deals with T11, ELF5 (Homo sapiens, UniProt Q9UKW6-2 1-255).
T11 sequence: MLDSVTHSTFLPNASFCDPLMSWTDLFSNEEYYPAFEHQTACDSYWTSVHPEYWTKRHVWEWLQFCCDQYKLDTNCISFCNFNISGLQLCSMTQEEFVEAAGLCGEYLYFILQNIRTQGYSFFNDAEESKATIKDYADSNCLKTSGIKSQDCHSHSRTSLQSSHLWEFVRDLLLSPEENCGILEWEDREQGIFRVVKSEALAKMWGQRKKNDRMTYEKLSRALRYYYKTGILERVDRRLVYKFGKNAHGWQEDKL
As to conditions: protein: recombinant; tags: N-terminal GST; dsDNA, one strand shown. In a few lines:
as §1

A further test concerns the target T12, ETV3 (Homo sapiens, UniProt P41162-2 1-143).
T12 sequence: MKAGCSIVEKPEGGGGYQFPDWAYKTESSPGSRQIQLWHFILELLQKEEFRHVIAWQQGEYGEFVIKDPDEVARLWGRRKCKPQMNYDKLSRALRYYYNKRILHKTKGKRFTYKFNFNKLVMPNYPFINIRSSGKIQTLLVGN
As to conditions: protein: recombinant; tags: N-terminal GST; dsDNA, one strand shown. Put shortly:
as §1

The next test has as its target ETV6 (Homo sapiens, UniProt P41212 1-452). The conditions noted are these: protein: recombinant; tags: N-terminal GST; dsDNA, one strand shown. Put shortly:
as §1

Sequence of ETV6 (P41212 whole entry): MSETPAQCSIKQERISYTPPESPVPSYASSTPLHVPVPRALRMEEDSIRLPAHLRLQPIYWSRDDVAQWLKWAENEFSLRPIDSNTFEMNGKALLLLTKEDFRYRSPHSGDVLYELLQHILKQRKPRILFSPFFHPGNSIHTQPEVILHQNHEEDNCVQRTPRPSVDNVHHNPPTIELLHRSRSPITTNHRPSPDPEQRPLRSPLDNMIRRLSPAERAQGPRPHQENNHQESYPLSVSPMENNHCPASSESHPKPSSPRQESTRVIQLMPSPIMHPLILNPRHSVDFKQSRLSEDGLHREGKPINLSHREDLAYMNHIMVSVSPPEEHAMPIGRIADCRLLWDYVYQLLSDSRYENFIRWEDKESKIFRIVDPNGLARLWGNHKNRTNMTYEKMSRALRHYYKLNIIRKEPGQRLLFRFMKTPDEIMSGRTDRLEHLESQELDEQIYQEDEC
Sequence of ELF4 (Q99607 whole entry): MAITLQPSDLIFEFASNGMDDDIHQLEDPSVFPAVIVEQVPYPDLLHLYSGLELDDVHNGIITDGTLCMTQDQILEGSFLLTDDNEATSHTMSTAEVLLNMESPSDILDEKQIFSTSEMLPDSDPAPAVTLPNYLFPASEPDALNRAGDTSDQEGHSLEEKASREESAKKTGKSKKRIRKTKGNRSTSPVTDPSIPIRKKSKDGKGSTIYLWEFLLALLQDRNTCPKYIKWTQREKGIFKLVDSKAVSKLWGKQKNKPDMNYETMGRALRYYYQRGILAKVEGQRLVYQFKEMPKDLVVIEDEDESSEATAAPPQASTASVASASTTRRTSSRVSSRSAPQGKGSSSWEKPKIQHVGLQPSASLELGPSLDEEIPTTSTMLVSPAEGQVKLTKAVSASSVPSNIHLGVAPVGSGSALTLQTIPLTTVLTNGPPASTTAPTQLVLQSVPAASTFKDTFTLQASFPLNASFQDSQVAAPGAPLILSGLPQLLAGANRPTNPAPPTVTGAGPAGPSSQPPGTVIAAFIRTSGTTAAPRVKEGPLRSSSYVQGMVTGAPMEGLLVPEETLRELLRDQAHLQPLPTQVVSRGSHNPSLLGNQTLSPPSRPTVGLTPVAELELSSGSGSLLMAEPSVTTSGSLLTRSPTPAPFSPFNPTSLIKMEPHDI
Sequence of CRX (O43186 whole entry): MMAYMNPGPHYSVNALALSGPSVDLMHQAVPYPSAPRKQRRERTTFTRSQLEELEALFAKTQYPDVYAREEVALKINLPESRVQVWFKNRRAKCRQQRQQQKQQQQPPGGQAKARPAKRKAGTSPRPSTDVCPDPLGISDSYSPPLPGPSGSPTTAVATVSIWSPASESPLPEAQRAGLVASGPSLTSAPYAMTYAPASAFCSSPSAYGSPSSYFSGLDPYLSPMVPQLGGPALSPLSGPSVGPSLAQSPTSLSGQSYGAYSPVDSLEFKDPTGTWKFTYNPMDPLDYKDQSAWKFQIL
Sequence of ETV1 (P50549 whole entry): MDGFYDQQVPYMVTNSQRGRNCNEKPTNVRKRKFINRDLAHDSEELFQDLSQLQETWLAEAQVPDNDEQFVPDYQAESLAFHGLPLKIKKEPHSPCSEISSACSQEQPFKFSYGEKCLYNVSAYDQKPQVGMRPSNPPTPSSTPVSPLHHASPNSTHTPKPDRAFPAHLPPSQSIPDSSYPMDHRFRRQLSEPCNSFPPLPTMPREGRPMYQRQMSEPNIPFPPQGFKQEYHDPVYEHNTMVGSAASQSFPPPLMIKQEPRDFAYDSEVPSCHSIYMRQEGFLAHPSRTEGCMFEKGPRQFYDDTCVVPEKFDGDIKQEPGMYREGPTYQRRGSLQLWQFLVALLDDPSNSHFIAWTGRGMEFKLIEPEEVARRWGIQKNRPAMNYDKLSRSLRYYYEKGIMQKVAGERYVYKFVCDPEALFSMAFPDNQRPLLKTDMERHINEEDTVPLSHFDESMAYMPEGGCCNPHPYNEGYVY

GATGAC: the binding signal was 1.47 fold enrichment (6-mer frequency, TF over GST control) with FEV; 1.49 fold enrichment (6-mer frequency, TF over GST control) with ETV5; 1.27 fold enrichment (6-mer frequency, TF over GST control) with HSF1; 1.15 fold enrichment (6-mer frequency, TF over GST control) in the test with SPIC; 1.56 fold enrichment (6-mer frequency, TF over GST control) with ELF4; 1.42 fold enrichment (6-mer frequency, TF over GST control) in the test with ELK4. Besides, the binding signal is 1.35 fold enrichment (6-mer frequency, TF over GST control) with ETV2; 1.48 fold enrichment (6-mer frequency, TF over GST control) in the test with ELF3; 1.26 fold enrichment (6-mer frequency, TF over GST control) with CRX; 1.55 fold enrichment (6-mer frequency, TF over GST control) with ETV1; 1.45 fold enrichment (6-mer frequency, TF over GST control) with ERF; 1.53 fold enrichment (6-mer frequency, TF over GST control) with ETV3L. In addition, the binding signal with ETS2 was 1.44 fold enrichment (6-mer frequency, TF over GST control); with SPDEF it was 1.55 fold enrichment (6-mer frequency, TF over GST control); with ETV7, 1.61 fold enrichment (6-mer frequency, TF over GST control); in the test with ELF5, 1.53 fold enrichment (6-mer frequency, TF over GST control); with ETV3, 1.56 fold enrichment (6-mer frequency, TF over GST control); in the test with ETV6, 1.43 fold enrichment (6-mer frequency, TF over GST control).
